# Assay outcomes: PubChem BioAssay, Sanford-Burnham Center for Chemical Genomics
# An excerpt weighted towards active compounds, which were near 3% of everything screened.
# TRAIL sens C8: sensitizes caspase-8 expressing cells to TRAIL; AID 624354; 1% of 360,000 active; NB7+C8 cells + TRAIL, ATPlite viability luminescence; inhibition (viability loss, TRAIL sensitization), % at 10 µM;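 active = compounds causing at least 50% loss of cell viability in the single-dose screen, relative to plate controls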
# SENP8 block-1: blocks the human protease SENP8; purified SENP8, Z-RLRGG-aminoluciferin cleavage, luminescence; Q96LD8; 1.2% of 330,000 active; inhibition, % at 10 µM; in the data active = inhibition above about 50%
# Target sequence (Q96LD8 whole entry, looked up): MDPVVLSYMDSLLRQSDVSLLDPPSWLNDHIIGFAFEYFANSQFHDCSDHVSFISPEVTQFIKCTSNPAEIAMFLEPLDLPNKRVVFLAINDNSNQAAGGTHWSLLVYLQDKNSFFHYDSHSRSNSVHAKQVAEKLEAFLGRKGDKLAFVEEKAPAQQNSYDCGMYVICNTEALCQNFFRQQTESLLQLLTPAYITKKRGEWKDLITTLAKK
# PPC-1+TRAIL kill: PPC-1 cancer cell killing with TRAIL present; PPC-1 cells + TRAIL, ATPLite viability luminescence; cell killing (% activity), % at 4 µM or 5 µM; 0.41% of 220,000 active;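 active = cell killing above 50% in the first pass at 4 µM, then a duplicate retest at 5 µM averaging 50% or more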;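 note: plate controls were cells with TRAIL plus DMSO for no effect and medium-only wells lacking cells for full effect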
# SENP6 inh: SENP6 protease inhibition. Q9GZR1. AID 2599. inhibition, % at 10 µM. Recombinant SENP6 catalytic domain, aminoluciferin luminescence. 1.8% of 330,000 active;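 active = inhibition above about 50% at the single tested dose, limit read from the data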;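 note: plate controls were DMSO wells with enzyme for no effect and DMSO wells lacking enzyme for full effect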
# SENP8 block-2: inhibitors of human SENP8 protease | Q96LD8 | 0.64% of 360,000 active | AID 602440 | inhibition, % at 20 µM | recombinant SENP8, Nedd8 substrate fluorescence; in the data active = inhibition mostly above about 40%, no sharp cut-off; inactive = mostly below about 27%
# SENP7 block: SENP7 protease inhibition | Q9BQF6 | recombinant SENP7, Z-RLRGG-aminoluciferin luminescence, 40 min | inhibition, % at 5 µM | 1.5% of 330,000 active | AID 434973;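 active = inhibition above about 50% at the single test dose, limit read from the data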;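 note: plate controls were DMSO with enzyme for no effect and no enzyme buffer wells for full effect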
# SENP8 conf: human SENP8 inhibition, confirmed; inhibition, % at 12.5 µM; Recombinant SENP8, Z-RLRGG-aminoluciferin luminescence, 60 min; 40% of 6,200 active; shares compounds with SENP7 block;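 active = mean inhibition across replicates above about 50%, limit read from the data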
# SENP6 confirm: human SENP6 inhibition, confirmed; inhibition, % at 12.5 µM; 58% of 6,200 active; shares compounds with SENP7 block; AID 488915; recombinant SENP6, Z-RLRGG-aminoluciferin luminescence
# SENP7 confirm: human SENP7 inhibition, confirmed. shares compounds with SENP7 block. recombinant SENP7, Z-RLRGG-aminoluciferin luminescence, 40 min. inhibition, % at 12.5 µM. 69% of 6,200 active. AID 488917
# Casp3 SENP sel: selectivity test for SENP inhibitors: human caspase-3 inhibition; shares compounds with SENP7 block; 60% of 6,200 active; inhibition, % at 12.5 µM; purified caspase-3, Z-DEVD-aminoluciferin luminescence, 60 min;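 active = mean inhibition above about 50%, limit read from the data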;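 note: plate controls were enzyme with DMSO for no effect and wells without caspase-3 for full effect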
# Target sequence (P42574 28-227 limits assumed): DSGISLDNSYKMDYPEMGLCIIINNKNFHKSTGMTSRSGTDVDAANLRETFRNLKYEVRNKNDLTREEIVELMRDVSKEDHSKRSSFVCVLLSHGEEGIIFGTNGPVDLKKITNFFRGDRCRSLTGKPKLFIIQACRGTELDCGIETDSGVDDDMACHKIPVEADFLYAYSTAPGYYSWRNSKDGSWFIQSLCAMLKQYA
# Luc interf: counter-screen for SENP inhibitors: luminescence interference; shares compounds with SENP7 block; inhibition, % at 12.5 µM; 39% of 6,200 active; Pre-incubated SENP8/Z-RLRGG-aminoluciferin, luciferase luminescence interference;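 active = mean inhibition above about 50% when retested at one dose, limit read from the data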;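 note: plate controls were DMSO wells with completed reaction for no effect and substrate without enzyme for full effect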
# Starred values were filed as active, the others as inactive; . = no result given.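 Rule for the calls, unless noted: active = mean inhibition above about 50% in the one-dose retest (limit read from the data); inactive = the rest.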
SMILES,TRAIL sens C8,SENP8 block-1,PPC-1+TRAIL kill,SENP6 inh,SENP8 block-2,SENP7 block,SENP8 conf,SENP6 confirm,SENP7 confirm,Casp3 SENP sel,Luc interf
CCSc1nsc(NC(=O)Nc2ccccc2F)n1,2,36,.,65*,11,50,28,42,79*,48,15
N/C(=N/O)c1nc(N2CCCC2)nc(N2CCCC2)n1,-4,-9,.,-14,28,10,.,.,.,.,.
O=c1c(-c2ccc(Cl)cc2)c[nH]n1-c1ccccc1,24,42,.,54*,-6,6,22,38,48,66*,7
Clc1ccc(-c2cn3cc(Cl)ccc3n2)cc1,41,69*,.,82*,-182,93*,27,42,45,40,15
O=C(Nc1ccc2c(c1)OCO2)C1Cc2c(-c3ccc4c(c3)OCO4)ccnc2O1 (centres undefined),11,.,.,.,-17,.,.,.,.,.,.
CCn1c(SCC(=O)NC2CCCC2)nnc1C(C)C,6,0,.,5,4,6,.,.,.,.,.
COc1ccc2[nH]cc(CCNC(=O)C3CCCCC3)c2c1,1,8,.,-21,-51,-4,.,.,.,.,.
COc1cc(/C=C2/C(=N)N3C(SC)=NSC3=NC2=O)ccc1OC(=O)c1ccco1,-44,64*,.,53*,8,8,75*,73*,92*,68*,13
CN(C)C(=O)COC(=O)c1ccccc1Nc1ccc(SC(F)F)cc1,23,52*,23,-4,-172,62*,30,60*,84*,25,6
Cc1ccccc1C(=O)NC1CCN(CC(=O)Nc2ccc3c(c2)OCCO3)CC1,1,-3,8,0,0,3,.,.,.,.,.
O=C(N/N=C/c1c(Cl)cccc1Cl)c1n[nH]c2c1CCCC2,18,68*,11,28,13,71*,13,72*,92*,80*,7
CCOc1ccc(N(CC(=O)NC2CCCCC2)S(=O)(=O)c2ccccc2)cc1,21,9,.,-1,6,2,.,.,.,.,.
COC(=O)c1ccc(NC(=O)Nc2ccc(F)c(Cl)c2)cc1,5,-1,-16,-50,4,58*,14,18,84*,22,26
COc1ccc(-c2cc(-c3ccc(C)cc3)n[nH]2)c(O)c1,8,33,.,58*,7,37,49,42,72*,14,32
COCCNC(=O)c1cc(OC)c(OC)cc1[N+](=O)[O-],6,-8,-6,-12,12,-8,.,.,.,.,.
c1coc(C2=Nc3cccc4cccc(c34)N2)c1,2,14,2,50*,36,5,-22,-6,-9,-8,-3
Cc1cc(C(=O)Nc2ccc3c(c2)OCCO3)c(C)o1,22,32,27,-40,14,51*,46,47,84*,81*,67*
COc1ccc2c(=O)c(-c3ccc4c(c3)OCO4)coc2c1,57*,84*,40,88*,15,96*,56*,87*,64*,77*,16
COc1ccc(-c2cc(C(=O)N3CCCC3)c3ccccc3n2)cc1,34,-13,.,-11,-353,9,.,.,.,.,.
CCOc1ccccc1Nc1nc(-c2cccnc2)cs1,-6,-13,.,-7,12,4,.,.,.,.,.
Cc1ccsc1/C=N/NC(=O)CNC(=O)c1ccccc1,-14,1,.,14,-12,-5,.,.,.,.,.
COC(=O)c1c(C)[nH]c(C(=O)OCC(=O)N(CC(C)C)c2c(N)n(Cc3ccccc3)c(=O)[nH]c2=O)c1C,10,-9,.,-21,-104,-2,.,.,.,.,.
CCOc1ccccc1C=C1CCc2ccccc2C1=O,4,.,.,.,16,.,.,.,.,.,.
